Compound activity from PubChem BioAssay.
Only some compounds are listed: those with a hit (about 1.2% of all), similar ones and a draw of the others.
Avidin fluor – compound fluoresces at 488/530 nm on avidin beads | compound fluorescence 488/530 nm, flow cytometry; active compounds read high | fluorescence (KMESF) at 10 µM | 220,000 compounds, 0.38% hits | AID 1775; in the data active means fluorescence above about 47
RGS16-Gao – modulates binding between human RGS16 and Galphao; O15492+P09471; bead-based flow cytometry RGS16-Galphao binding, fluorescence; actives lie on both sides; binding response (% of control), % at 10 µM; 220,000 compounds, 0.38% hits; AID 1441;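 further: Galphao activated by GDP with aluminum fluoride before binding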
RGS7-Gao reg – regulators of human RGS7-Galphao interaction. P09471. Multiplexed bead flow cytometry, RGS7-Galphao binding; actives lie on both sides. binding response (% of control), % at 10 µM. 220,000 compounds, 0.35% hits. AID 1439; in the data active means binding response below about 49% or above about 150%; inconclusive means no clear call, values can overlap the other calls; inactive means in between;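 further: fluorescent Galphao held in activated GDP-AlF4 state binding bead-coupled RGS7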
Target sequence (P09471 whole entry, looked up): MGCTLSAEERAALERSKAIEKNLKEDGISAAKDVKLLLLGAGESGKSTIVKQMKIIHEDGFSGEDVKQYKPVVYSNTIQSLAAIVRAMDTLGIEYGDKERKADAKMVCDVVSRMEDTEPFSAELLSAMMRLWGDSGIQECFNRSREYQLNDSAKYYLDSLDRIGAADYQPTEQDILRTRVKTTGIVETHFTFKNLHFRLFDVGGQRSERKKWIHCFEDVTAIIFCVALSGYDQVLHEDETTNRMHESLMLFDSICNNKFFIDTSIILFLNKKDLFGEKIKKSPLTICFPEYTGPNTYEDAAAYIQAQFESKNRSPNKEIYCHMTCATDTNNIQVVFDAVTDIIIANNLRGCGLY
RGS8-Gao reg – human RGS8-Galphao interaction regulation; P09471; multiplexed bead flow cytometry, RGS8-Galphao binding; actives lie on both sides; response (percent of control binding), % at 10 µM; 220,000 compounds, 0.34% hits; AID 1423; in the data active means response below about 60% or above about 140%; inactive means in between;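 further: Galphao activated as the GDP aluminium fluoride complex binding bead-coupled RGS8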
GSH fluor – compound fluoresces at 488/530 nm on GSH beads; GSH beads flow cytometry, compound fluorescence 488/530 nm; active compounds read high; fluorescence (KMESF) at 10 µM; 190,000 compounds, 0.25% hits; AID 1776; in the data active means fluorescence above about 89;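 further: glutathione beads carrying GST-tagged Bcl family fusion proteins plus one bare bead set; values are compound well signal with DMSO vehicle wells as background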
RGS4-Gao reg – modulates binding of RGS4 to human Galphao; Multiplexed bead flow cytometry; actives lie on both sides; binding response (% of control), % at 10 µM; 220,000 compounds, 0.33% hits; AID 1415; in the data active means binding response below about 49% or above about 150%; inactive means in between;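 further: fluorescent Galphao activated with aluminum fluoride binding bead-coupled RGS4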
RGS4-Gao HTS – RGS4-Galphao interaction regulator (human); shares compounds with RGS16-Gao; multiplexed bead flow cytometry, RGS–Galpha-o binding; RGS4–Galpha-o binding response, % at 10 µM; 1,600 compounds, 99% hits;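 further: fluorescently labeled Galpha-o bound to GDP with aluminium fluoride binding biotinylated RGS beads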
Target sequence (P09471 whole entry, looked up): as above
Target sequence (P49798 whole entry, looked up): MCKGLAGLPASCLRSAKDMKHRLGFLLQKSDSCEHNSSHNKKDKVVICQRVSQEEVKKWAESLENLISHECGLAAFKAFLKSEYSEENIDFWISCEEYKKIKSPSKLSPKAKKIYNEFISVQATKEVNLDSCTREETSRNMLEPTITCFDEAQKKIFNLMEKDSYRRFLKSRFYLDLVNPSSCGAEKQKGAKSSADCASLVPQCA
Biotin-avidin – biotin-avidin bead binding disruption counter-screen | shares compounds with RGS16-Gao | streptavidin beads, fluorescein-biotin binding, flow cytometry | inhibition, % at 10 µM | 1,700 tested, under 10 active | AID 1783;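 active means inhibition above 50%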;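 further: median green fluorescence of gated singlet beads compared with DMSO control wells; 0% = DMSO wells and 100% = complete loss of bead fluorescence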
RGS8-Gao confirm – confirmation of regulators of human RGS8-Galphao interaction; shares compounds with RGS16-Gao; bead-based flow cytometry RGS8-Galphao binding, fluorescence; actives lie on both sides; 1,700 compounds, 3% hits; AID 1836; binding response (% of control), % at 10 µM; in the data active means binding response below about 72% or above about 130%; inactive means in between;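 further: Galphao activated as GDP AlF4 complex before binding bead RGS8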
RGS7-Gao confirm – confirmation of regulators of human RGS7-Galphao interaction; 1,700 compounds, 7.8% hits; shares compounds with RGS16-Gao; AID 1837; response (percent of control binding), % at 10 µM; bead-based flow cytometry RGS7-Galphao binding; actives lie on both sides; in the data active means response below about 75% or above about 130%; inactive means in between;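 further: fluorescent Galphao activated with GDP and aluminum fluoride binding bead-coupled RGS7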
RGS16-Gao single – RGS16-Galphao interaction regulation, single point confirmation | response (% of control binding), % at 10 µM | 1,700 compounds, 4% hits | bead-based flow cytometry, RGS16-Galphao binding; actives lie on both sides | shares compounds with RGS16-Gao; in the data active means response below about 74% or above about 130%; inactive means in between;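 further: Galphao activated as the GDP aluminium fluoride complex binding bead-coupled RGS16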
RGS4-Gao single – RGS4-Galphao interaction regulation, single point confirmation; shares compounds with RGS16-Gao; RGS4-Galphao binding, multiplexed bead flow cytometry; actives lie on both sides; binding response (% of control), % at 10 µM; 1,700 compounds, 4% hits; AID 1840; in the data active means binding response below about 74% or above about 130%; inactive means in between
RGS19-Gao single – RGS19-Galphao interaction regulation, single point confirmation; shares compounds with RGS16-Gao; response (percent of control binding), % at 10 µM; 1,700 compounds, 5% hits; bead-based flow cytometry RGS19-Galphao binding; actives lie on both sides; in the data active means response below about 50% or above about 160%; inactive means in between;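 further: 100% = no compound control and 0% = blank background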
* hit, by the source's call; [ ] = remark or other dose. Unless noted, how the calls were made is not given here.

How did CC(=O)N1CCN(S(=O)(=O)c2cccc(C(=O)OCC(=O)NC(=O)c3cccn3C)c2)CC1 do in these assays?
Avidin fluor: 6; RGS16-Gao: 185*[activator]; RGS7-Gao reg: 108; RGS8-Gao reg: 125; GSH fluor: 15; RGS4-Gao reg: 112; RGS4-Gao HTS: 112*; Biotin-avidin: -2; RGS8-Gao confirm: 93; RGS7-Gao confirm: 81; RGS16-Gao single: 91; RGS4-Gao single: 88; RGS19-Gao single: 83

What do the screens show for `COc1ccc(/C(O)=C2\C(=O)C(=O)N(Cc3ccco3)C2c2cc(OC)ccc2OC)cc1` (stereo unspecified)?
Avidin fluor: 6; RGS16-Gao: 21*; RGS7-Gao reg: 26*; RGS8-Gao reg: 24*; GSH fluor: 11; RGS4-Gao reg: 31*; Biotin-avidin: -1; RGS8-Gao confirm: 100; RGS7-Gao confirm: 102; RGS16-Gao single: 101; RGS4-Gao single: 100; RGS19-Gao single: 94

How did O=C(CN1CCCCC1)Nc1ccccc1-c1ccccc1 do in these assays?
Avidin fluor: 4; RGS16-Gao: inactive; RGS7-Gao reg: 125; RGS8-Gao reg: 159*[activator]; GSH fluor: 48; RGS4-Gao reg: 144; RGS4-Gao HTS: 144*; Biotin-avidin: -2; RGS8-Gao confirm: 101; RGS7-Gao confirm: 101; RGS16-Gao single: 100; RGS4-Gao single: 101; RGS19-Gao single: 101

Results for Cc1ccc(NC(=O)C2CC(=O)N(Cc3ccccc3)C2)cc1S(=O)(=O)N1CCCCCC1 (stereo unspecified) ?
Avidin fluor: 21; RGS16-Gao: 99; RGS7-Gao reg: 100; RGS8-Gao reg: 104; GSH fluor: 14; RGS4-Gao reg: 100

Results for c1ccc(Oc2cc(-c3ccccc3)nc(-c3ccccc3)n2)cc1 ?
Avidin fluor: 4; RGS16-Gao: 19*; RGS7-Gao reg: 18*; RGS8-Gao reg: 39*; GSH fluor: 10; RGS4-Gao reg: 27*; Biotin-avidin: 0; RGS8-Gao confirm: 97; RGS7-Gao confirm: 97; RGS16-Gao single: 95; RGS4-Gao single: 97; RGS19-Gao single: 105

What do the screens show for `CC(C)n1c(NCCO)nc2ccccc21`?
Avidin fluor: 7; RGS16-Gao: 49; RGS7-Gao reg: 37*; RGS8-Gao reg: 57*; GSH fluor: 13; RGS4-Gao reg: 49*; Biotin-avidin: 3; RGS8-Gao confirm: 104; RGS7-Gao confirm: 96; RGS16-Gao single: 100; RGS4-Gao single: 100; RGS19-Gao single: 98

How did CCO[C@@H]1OC(C(=O)N2CCN(Cc3ccc4c(c3)OCO4)CC2)=C[C@H](c2cn(C(C)=O)c3ccccc23)[C@H]1CCCO do in these assays?
Avidin fluor: 7; RGS16-Gao: 123; RGS7-Gao reg: 167*[activator]; RGS8-Gao reg: 107; GSH fluor: 19; RGS4-Gao reg: 137; RGS4-Gao HTS: 137*; Biotin-avidin: -1; RGS8-Gao confirm: 105; RGS7-Gao confirm: 104; RGS16-Gao single: 109; RGS4-Gao single: 105; RGS19-Gao single: 111

How did Cc1cc(NC(=O)CSc2ccc3ccccc3c2)no1 do in these assays?
GSH fluor: 29; Biotin-avidin: -1; RGS8-Gao confirm: 99; RGS7-Gao confirm: 98; RGS16-Gao single: 96; RGS4-Gao single: 97; RGS19-Gao single: 104

Results for Cc1cc(C)c(C#N)c(SCCS(=O)(=O)c2ccc(Cl)cc2)n1 ?
Avidin fluor: 6; RGS16-Gao: 84; RGS7-Gao reg: inconclusive; RGS8-Gao reg: 91; RGS4-Gao reg: 90

How did Cc1cn2c(nc1=O)OC1CC2OC1CO (stereo unspecified) do in these assays?
Avidin fluor: 10; RGS16-Gao: 94; RGS7-Gao reg: inconclusive; RGS8-Gao reg: 96; RGS4-Gao reg: 98

How did CCc1nnc(NC(=O)c2ccncc2)s1 do in these assays?
Avidin fluor: 10; RGS16-Gao: 91; RGS7-Gao reg: 93; RGS8-Gao reg: 93; GSH fluor: 8; RGS4-Gao reg: 86

How did N=C1C(c2nc3ccccc3s2)=C(O)CN1CCCO do in these assays?
Avidin fluor: 34; RGS16-Gao: 101; RGS7-Gao reg: 100; RGS8-Gao reg: 103; GSH fluor: 16; RGS4-Gao reg: 99

Results for O=C(c1cccc([N+](=O)[O-])c1)N1CCCN(C(=O)c2cccc([N+](=O)[O-])c2)CC1 ?
Avidin fluor: 3; RGS16-Gao: 99; RGS7-Gao reg: 103; RGS8-Gao reg: 101; GSH fluor: 11; RGS4-Gao reg: 104

What do the screens show for `O=c1[nH]c2cc3c(cc2cc1CN(CC1CCCO1)S(=O)(=O)c1ccc(Cl)cc1)OCCO3` (stereo unspecified)?
Avidin fluor: 3; RGS16-Gao: 403; RGS7-Gao reg: 110; RGS8-Gao reg: 147*[activator]; GSH fluor: 17; RGS4-Gao reg: 110; RGS4-Gao HTS: 110*; Biotin-avidin: 1; RGS8-Gao confirm: 100; RGS7-Gao confirm: 107; RGS16-Gao single: 103; RGS4-Gao single: 106; RGS19-Gao single: 103

What do the screens show for `CCCNC(=O)CN1C(=O)NC2(CCCc3cc(OC)ccc32)C1=O` (stereo unspecified)?
Avidin fluor: 6; RGS16-Gao: 253; RGS7-Gao reg: 110; RGS8-Gao reg: 148*[activator]; GSH fluor: 17; RGS4-Gao reg: 108; RGS4-Gao HTS: 108*
